# Reference: PubChem BioAssay AID651681 (Broad Institute, 2012)
# Active and inactive are the calls of the source.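 How the source made its calls: active means compound with fitted CDK2 half-maximal potency at or below twice its top tested dose; inconclusive means flat curve near 30 to 70% inhibition, or poor fit; inactive means the rest.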
# Biological target: Cyclin-dependent kinase 2 (Homo sapiens) + Cyclin-A2 (Homo sapiens) (UniProt P20248+P24941)
# Assay: CDK2/cyclin A inhibitors, off-target check, dose response, selectivity assay for Dyrk1A inhibitor project, biochemical, dry powder, set 3 (AID 651681)
# Cyclin-dependent kinase 2 (Homo sapiens) + Cyclin-A2 (Homo sapiens), sequence (P20248 whole entry, looked up, one chain of several): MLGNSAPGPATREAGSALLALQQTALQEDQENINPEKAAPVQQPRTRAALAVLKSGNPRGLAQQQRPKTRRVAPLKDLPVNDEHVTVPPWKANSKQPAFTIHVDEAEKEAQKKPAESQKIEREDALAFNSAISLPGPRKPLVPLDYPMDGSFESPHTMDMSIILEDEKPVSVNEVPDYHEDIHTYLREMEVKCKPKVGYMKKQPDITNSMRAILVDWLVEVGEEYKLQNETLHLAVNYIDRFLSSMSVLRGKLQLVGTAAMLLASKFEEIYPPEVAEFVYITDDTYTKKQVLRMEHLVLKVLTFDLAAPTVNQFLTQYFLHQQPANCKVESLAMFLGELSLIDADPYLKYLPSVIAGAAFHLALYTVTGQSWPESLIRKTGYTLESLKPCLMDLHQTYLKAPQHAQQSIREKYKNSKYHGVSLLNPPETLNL
structure (smiles),measurement,value
COc1ccc2c(c1)[nH]c1c(C)nccc12,outcome,inactive
